Most compounds without a hit are left out; they make up all but 1.3% or so of the library.
LYPLA1 counter = LYPLA1 inhibitors, primary screen, counter-screen for PME1 inhibitor project, biochemical, fluorescence polarization, FP-Rh probe ABPP | Acyl-protein thioesterase 1 (Homo sapiens), O75608 | recombinant LYPLA1 | inhibition, % at 5.9 µM | actives 0.16% (n = 320,000);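 active = inhibition above the mean of all tested compounds plus 3 SD, set per campaign, cut at about 14% in these data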;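 note: inhibitors block serine hydrolase probe labeling of LYPLA1 so polarization falls; 0% = enzyme with DMSO and 100% = wells lacking LYPLA1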
LYPLA2 counter = LYPLA2 inhibitors, primary screen, counter-screen for PME1 inhibitor project, biochemical, fluorescence polarization, FP-Rh probe ABPP; recombinant LYPLA2; actives 0.38% (n = 320,000); inhibition, % at 5.9 µM; Acyl-protein thioesterase 2 (Homo sapiens), O95372;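 active = inhibition above the screen-wide mean plus 3 SD, limit set per campaign, cut at about 26% in these data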;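 note: 0% = LYPLA2 with DMSO and 100% = wells lacking LYPLA2 enzyme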
Fam108B counter = mouse Fam108B serine hydrolase inhibitors, primary screen, counter-screen for RBBP9 inhibitor project, biochemical, fluorescence polarization | recombinant Fam108B, FP-Rh probe fluorescence polarization | inhibition, % at 9.51 µM | actives 0.33% (n = 300,000);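 active = inhibition above the screen mean inhibition plus 3 SD, computed separately per campaign, cut at about 18% in these data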;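 note: inhibitors lower polarization as less probe binds the enzyme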
PREPL inhibitor = PREPL enzyme inhibitors, primary screen, biochemical, fluorescence polarization. recombinant PREPL, fluorescence polarization activity-based probe. inhibition, % at 5.96 µM. actives 0.68% (n = 320,000). AID 2751, 2010; in the data active = inhibition above about 43%;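 note: 0% = enzyme with DMSO and 100% = wells lacking enzyme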
Target sequence (Q4J6C6 whole entry, looked up): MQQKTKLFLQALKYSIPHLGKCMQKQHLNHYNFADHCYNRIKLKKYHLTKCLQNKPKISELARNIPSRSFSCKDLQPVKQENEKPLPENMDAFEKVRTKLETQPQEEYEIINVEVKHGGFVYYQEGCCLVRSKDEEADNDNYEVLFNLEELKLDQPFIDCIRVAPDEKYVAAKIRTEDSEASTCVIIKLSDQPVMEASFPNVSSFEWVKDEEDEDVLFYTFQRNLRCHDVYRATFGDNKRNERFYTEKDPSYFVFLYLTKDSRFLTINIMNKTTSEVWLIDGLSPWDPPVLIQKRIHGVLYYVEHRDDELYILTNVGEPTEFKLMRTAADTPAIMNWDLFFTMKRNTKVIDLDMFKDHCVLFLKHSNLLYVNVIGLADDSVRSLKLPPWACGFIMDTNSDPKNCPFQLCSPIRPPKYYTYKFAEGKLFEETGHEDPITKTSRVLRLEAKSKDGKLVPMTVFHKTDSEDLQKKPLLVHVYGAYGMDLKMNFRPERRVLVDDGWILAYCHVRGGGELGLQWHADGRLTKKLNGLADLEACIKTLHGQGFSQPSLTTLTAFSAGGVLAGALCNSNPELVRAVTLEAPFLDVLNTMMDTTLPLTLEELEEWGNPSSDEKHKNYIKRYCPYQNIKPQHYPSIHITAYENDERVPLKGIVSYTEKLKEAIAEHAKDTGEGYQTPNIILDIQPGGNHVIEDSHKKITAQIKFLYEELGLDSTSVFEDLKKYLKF
PME-1 primary = PME-1 inhibitors via competitive probe labeling, primary screen, biochemical, fluorescence polarization, FP-Rh probe, HTS. Protein phosphatase methylesterase 1 (Homo sapiens), Q9Y570. recombinant PME-1. inhibition, % at 5.9 µM. actives 0.53% (n = 320,000). AID 2130, 2009;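 active = inhibition above the campaign mean of all compounds plus 3 SD, cut at about 26% in these data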;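 note: competitive labeling of PME-1 active site by serine hydrolase directed probe; 0% = PME-1 with DMSO and 100% = wells lacking PME-1 enzyme; inhibitors block probe labeling so polarization falls and inhibition rises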
The depositor's hits bear a star; / = no result given.

SMILES	LYPLA1 counter	LYPLA2 counter	Fam108B counter	PREPL inhibitor	PME-1 primary
CN(C(=O)CSc1nc2ccccc2c(=O)n1-c1ccccc1Cl)C1CCS(=O)(=O)C1 (centres undefined)	/	/	/	0.5	/
CCOC(=O)CSc1nc2cc3c(cc2cc1C#N)OCO3	0.5	2.7	-1.6	13.6	22.0
Nc1[nH]n2c(=O)cc(-c3ccccc3)nc2c1N=Nc1ccc(S(N)(=O)=O)cc1	-1.3	-4.2	17.2	26.4	-10.9
COc1cccc2sc(Nc3nnc(-c4ccccc4Cl)o3)nc12	4.2	-1.2	4.9	25.5	22.3
O=C(N/N=C/c1ccc([N+](=O)[O-])o1)c1cn(-c2ccccc2)nc1-c1ccc(Cl)cc1	-7.7	-3.5	-2.9	12.7	-0.7
CCCCC1=CC2=CC(=O)C(C)(OC(=O)c3ccc(Cl)nc3)C(=O)C2=CO1 (centres undefined)	19.8*	20.2	7.5	14.3	23.1
CN1c2ccccc2N(C)C1c1ccc2c(c1)OCO2	-0.1	3.2	4.6	4.7	3.5
CN(c1ccccc1)c1ccc(/C=N/NC(=O)CC#N)cc1	-1.1	3.9	2.7	50.3*	1.3
Cc1ccc(OCC(=O)Nc2oc(-c3ccccc3)c(-c3ccccc3)c2C#N)cc1	-17.9	-22.7	-9.4	0.6	-15.0
CCOC(=O)CSc1nc2cc3c(cc2cc1C#N)OCCO3	-2.4	-4.0	-1.7	2.4	34.2*
COc1cccc(-c2nnc(Nc3nc4c(F)cccc4s3)o2)c1	5.1	0.2	9.2	18.8	43.8*
O=C(CNc1ccc2ccccc2c1)N/N=C/c1ccc(OC(=O)/C=C/c2ccco2)cc1	-2.6	22.3	15.8	-20.6	30.2*
CCOc1ccc(NC(=O)CN2C(=O)NC3(CCCCCC3)C2=O)cc1	/	/	/	8.0	/
COc1ccc(C2=NN(Cc3c(F)cccc3Cl)C(=O)CC2)cc1	0.5	1.5	1.4	-4.9	44.0*
NC(=O)NOCc1ccccc1F	-1.3	-2.8	-3.9	-5.9	0.5
O=C(C[n+]1ccc(C(=O)N/N=C/c2ccc(OCc3ccccc3)cc2)cc1)c1ccccc1	-2.6	-6.9	-1.1	50.4*	3.2
Cc1cc(O)c(C=O)c2c1C(=O)Oc1c(CO)c(O)c3c(c1O2)C(O)OC3=O (centres undefined)	-4.0	2.0	11.9	44.8*	7.7
CCN1CCN(C(=O)c2c(-c3c(Cl)cccc3Cl)noc2C)CC1	-2.1	-6.4	4.1	6.2	-6.8
Cc1ccc(C)c(OCC(O)CN2CCN(CCN3C(=O)c4cccc5cccc(c45)C3=O)CC2)c1 (centres undefined)	-0.2	53.5*	-1.4	-8.0	-2.6
Cc1cccc(N2CCN(C(=O)C3CCC(=O)N(Cc4ccccc4F)C3)CC2)c1C (centres undefined)	-0.2	-7.6	-2.9	27.9	4.1
c1ccc2sc(Nc3nc4cc5c(cc4s3)OCO5)nc2c1	-0.9	-0.4	2.6	14.4	47.2*
Cc1ccc(N=Nc2c(N)n(-c3ccccc3)[nH]c2=O)cc1	-1.3	2.6	1.5	23.3	35.1*
C/C(=N/Nc1ccnc2cc(Cl)ccc12)c1ccc(O)cc1	-10.1	-1.6	9.6	39.5	33.3*
Cc1ccc(NC(=S)NNc2ccc([N+](=O)[O-])cc2S(=O)(=O)Nc2ccccc2C(=O)O)cc1C	-8.4	-5.5	8.8	17.3	48.4*
CCCN(CCC)CCCNC(=O)c1cn(C)c2ccc(S(=O)(=O)N(C)C3CCCCC3)cc2c1=O	-0.9	-1.3	0.7	2.1	13.0
CCN1CCN(Cc2nc3c(c(=O)n(C)c(=O)n3C)n2Cc2cccc3ccccc23)CC1	-0.2	2.9	-1.7	-8.4	-1.7
O=C(C[n+]1ccc(C(=O)N/N=C/c2ccc(O)cc2)cc1)c1ccccc1	-8.3	-8.0	1.3	37.7	4.0
Oc1c(C=Nc2cccc3cccnc23)sc2ccccc12	-0.1	6.0	10.9	44.9*	20.6
COc1ccc(C2CC(c3ccc(OC)c(OC)c3)=NN2S(C)(=O)=O)cc1 (centres undefined)	-2.9	4.0	-3.9	7.2	32.9*

Assay outcomes as filed in PubChem BioAssay.
